In publication PMC7862700, “An all-to-all approach to the identification of sequence-specific readers for epigenetic DNA modifications on cytosine” one finds binding signal data, which are given here for 1 sequence.

Experiment in all cases: DAPPL (digital affinity profiling via proximity ligation, sequencing); 10 mM Tris-HCl pH 7.5, 50 mM NaCl, 1 mM DTT, 4% glycerol, room temperature, 30 min; GST-TFs on glutathione beads, 16-mer random dsDNA library, 0.1% formaldehyde crosslink after washing; high values mean tight binding
One assay has as its target T1, FLI1 (Homo sapiens, UniProt Q01543 1-452).
T1 sequence: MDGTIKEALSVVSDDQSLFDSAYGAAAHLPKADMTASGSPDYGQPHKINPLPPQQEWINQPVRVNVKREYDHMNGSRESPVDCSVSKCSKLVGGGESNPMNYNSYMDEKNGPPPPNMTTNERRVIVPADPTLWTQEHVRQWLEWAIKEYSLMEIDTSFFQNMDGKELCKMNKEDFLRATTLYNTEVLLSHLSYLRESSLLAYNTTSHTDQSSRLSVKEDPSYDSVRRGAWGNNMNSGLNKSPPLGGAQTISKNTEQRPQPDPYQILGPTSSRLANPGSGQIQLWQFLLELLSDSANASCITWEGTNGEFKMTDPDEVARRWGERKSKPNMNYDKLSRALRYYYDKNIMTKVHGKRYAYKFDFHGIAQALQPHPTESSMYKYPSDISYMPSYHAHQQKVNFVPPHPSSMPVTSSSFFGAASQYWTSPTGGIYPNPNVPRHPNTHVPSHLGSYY
As to conditions: protein: recombinant; tags: N-terminal GST; dsDNA, one strand shown. The method, boiled down:
(§1)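 Human transcription factors were made in yeast as GST fusions, captured on glutathione beads and barcoded with DNA. With a tag-only sample included, the pool was incubated with 200 nmole of a random double-stranded 16-mer DNA library in Tris/NaCl/DTT/glycerol buffer at room temperature for 30 min, then crosslinked with 0.1% formaldehyde after washing, ligated by proximity, amplified and sequenced. For binding signal, each hexamer's read frequency for a factor is divided by its frequency for the tag-only sample.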

The next assay concerns the target T2, ELK1 (Homo sapiens, UniProt P19419 1-428).
T2 sequence: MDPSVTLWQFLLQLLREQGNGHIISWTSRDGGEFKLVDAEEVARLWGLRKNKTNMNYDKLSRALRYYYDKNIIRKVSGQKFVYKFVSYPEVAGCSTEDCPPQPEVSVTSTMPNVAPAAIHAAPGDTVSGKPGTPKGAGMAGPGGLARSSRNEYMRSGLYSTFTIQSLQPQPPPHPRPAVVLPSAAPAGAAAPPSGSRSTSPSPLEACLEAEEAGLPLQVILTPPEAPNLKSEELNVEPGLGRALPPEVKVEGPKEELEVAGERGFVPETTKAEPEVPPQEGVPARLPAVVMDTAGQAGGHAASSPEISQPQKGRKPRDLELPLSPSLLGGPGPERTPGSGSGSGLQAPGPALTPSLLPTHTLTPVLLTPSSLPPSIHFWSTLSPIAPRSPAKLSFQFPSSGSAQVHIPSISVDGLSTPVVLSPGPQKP
The settings on record: protein: recombinant; tags: N-terminal GST; dsDNA, one strand shown. The procedure, abridged:
as §1

The target in another assay is T3, GABPA (Homo sapiens, UniProt Q06546 1-454).
T3 sequence: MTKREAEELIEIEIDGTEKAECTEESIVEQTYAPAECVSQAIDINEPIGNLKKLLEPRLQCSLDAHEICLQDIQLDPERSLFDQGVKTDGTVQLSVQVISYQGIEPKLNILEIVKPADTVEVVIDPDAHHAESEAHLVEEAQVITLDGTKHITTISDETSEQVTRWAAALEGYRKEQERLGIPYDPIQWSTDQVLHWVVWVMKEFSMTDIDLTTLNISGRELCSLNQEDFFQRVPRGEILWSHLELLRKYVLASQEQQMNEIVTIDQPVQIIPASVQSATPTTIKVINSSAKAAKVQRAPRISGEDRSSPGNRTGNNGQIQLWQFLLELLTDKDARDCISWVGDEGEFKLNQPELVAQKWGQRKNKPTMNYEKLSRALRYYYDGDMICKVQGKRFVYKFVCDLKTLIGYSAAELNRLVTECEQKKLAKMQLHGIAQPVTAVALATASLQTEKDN
As to conditions: protein: recombinant; tags: N-terminal GST; dsDNA, one strand shown. The procedure, abridged:
as §1

Another assay deals with T4, ERG (Homo sapiens, UniProt P11308 1-479).
T4 sequence: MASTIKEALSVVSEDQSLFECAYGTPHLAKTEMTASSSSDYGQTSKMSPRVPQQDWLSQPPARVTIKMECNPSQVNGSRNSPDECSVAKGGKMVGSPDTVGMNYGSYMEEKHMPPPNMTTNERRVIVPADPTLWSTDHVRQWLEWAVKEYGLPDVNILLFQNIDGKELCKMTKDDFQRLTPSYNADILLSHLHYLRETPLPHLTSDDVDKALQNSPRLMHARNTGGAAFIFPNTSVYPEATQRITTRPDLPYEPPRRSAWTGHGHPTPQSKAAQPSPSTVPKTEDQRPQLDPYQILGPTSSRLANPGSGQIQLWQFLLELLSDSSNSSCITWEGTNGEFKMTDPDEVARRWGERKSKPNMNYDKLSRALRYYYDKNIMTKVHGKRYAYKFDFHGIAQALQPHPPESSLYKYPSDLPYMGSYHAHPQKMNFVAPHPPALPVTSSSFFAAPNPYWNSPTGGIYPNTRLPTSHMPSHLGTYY
As to conditions: protein: recombinant; tags: N-terminal GST; dsDNA, one strand shown. The method, boiled down: as §1

A further assay deals with ELF1 (Homo sapiens, UniProt P32519 1-619). The settings on record: protein: recombinant; tags: N-terminal GST; dsDNA, one strand shown. The procedure, abridged: as §1
For the next assay, the target named is T5, EHF (Homo sapiens, UniProt Q9NZC4 1-300).
T5 sequence: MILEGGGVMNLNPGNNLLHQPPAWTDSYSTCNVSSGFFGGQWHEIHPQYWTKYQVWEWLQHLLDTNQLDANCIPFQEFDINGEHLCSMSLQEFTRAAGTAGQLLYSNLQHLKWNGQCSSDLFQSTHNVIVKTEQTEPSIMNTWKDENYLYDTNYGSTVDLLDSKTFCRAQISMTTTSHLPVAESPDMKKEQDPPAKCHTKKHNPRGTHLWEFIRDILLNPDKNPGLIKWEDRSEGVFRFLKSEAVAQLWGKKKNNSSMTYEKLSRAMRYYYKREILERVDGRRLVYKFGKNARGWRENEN
As to conditions: protein: recombinant; tags: N-terminal GST; dsDNA, one strand shown. The procedure, abridged:
as §1

A further assay has as its target SPI1 (Homo sapiens, UniProt P17947 1-270). As to conditions: protein: recombinant; tags: N-terminal GST; dsDNA, one strand shown. The method, boiled down:
as §1

The target in the next assay is SPIB (Homo sapiens, UniProt Q01892 1-262). As to conditions: protein: recombinant; tags: N-terminal GST; dsDNA, one strand shown. The method, boiled down:
as §1

In another assay the target is T6, ELK3 (Homo sapiens, UniProt P41970 1-407).
T6 sequence: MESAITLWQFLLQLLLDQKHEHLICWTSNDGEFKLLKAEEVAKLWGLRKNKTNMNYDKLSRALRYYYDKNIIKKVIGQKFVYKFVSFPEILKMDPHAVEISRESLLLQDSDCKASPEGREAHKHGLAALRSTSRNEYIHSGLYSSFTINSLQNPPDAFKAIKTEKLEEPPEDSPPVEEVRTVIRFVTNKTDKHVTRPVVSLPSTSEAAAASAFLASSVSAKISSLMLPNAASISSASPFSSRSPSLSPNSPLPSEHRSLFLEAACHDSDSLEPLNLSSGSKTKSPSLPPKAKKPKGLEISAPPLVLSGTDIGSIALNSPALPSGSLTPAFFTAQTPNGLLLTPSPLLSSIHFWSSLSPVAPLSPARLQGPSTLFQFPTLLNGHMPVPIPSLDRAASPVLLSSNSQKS
The settings on record: protein: recombinant; tags: N-terminal GST; dsDNA, one strand shown. The procedure, abridged:
as §1

The next assay deals with T7, FEV (Homo sapiens, UniProt Q99581 1-238).
T7 sequence: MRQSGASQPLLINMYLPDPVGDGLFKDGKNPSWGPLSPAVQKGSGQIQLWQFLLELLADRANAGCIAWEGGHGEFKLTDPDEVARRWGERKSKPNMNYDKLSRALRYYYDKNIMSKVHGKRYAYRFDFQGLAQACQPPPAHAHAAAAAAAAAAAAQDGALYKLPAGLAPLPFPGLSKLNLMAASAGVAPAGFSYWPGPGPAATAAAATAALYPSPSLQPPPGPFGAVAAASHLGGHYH
The settings on record: protein: recombinant; tags: N-terminal GST; dsDNA, one strand shown. The method, boiled down:
as §1

The next assay deals with ETV5 (Homo sapiens, UniProt P41161 1-510). The settings on record: protein: recombinant; tags: N-terminal GST; dsDNA, one strand shown. The procedure, abridged:
as §1

For the next assay, the target named is HSF1 (Homo sapiens, UniProt Q00613 1-529). As to conditions: protein: recombinant; tags: N-terminal GST; chain copies: 3; dsDNA, one strand shown. The method, boiled down:
as §1

The target in another assay is T8, SPIC (Homo sapiens, UniProt Q8N5J4 1-248).
T8 sequence: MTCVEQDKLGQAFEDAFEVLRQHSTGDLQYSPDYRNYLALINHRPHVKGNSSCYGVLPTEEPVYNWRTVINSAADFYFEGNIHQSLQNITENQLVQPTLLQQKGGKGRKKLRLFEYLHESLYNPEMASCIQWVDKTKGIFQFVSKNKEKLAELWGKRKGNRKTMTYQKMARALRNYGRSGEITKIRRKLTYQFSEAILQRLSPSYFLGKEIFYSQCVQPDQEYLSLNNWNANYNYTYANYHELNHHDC
The settings on record: protein: recombinant; tags: N-terminal GST; dsDNA, one strand shown. The procedure, abridged:
as §1

Another assay has as its target ELF4 (Homo sapiens, UniProt Q99607 1-663). The settings on record: protein: recombinant; tags: N-terminal GST; dsDNA, one strand shown. The procedure, abridged: as §1
For a further assay, the target named is T9, ELK4 (Homo sapiens, UniProt P28324-2 1-405).
T9 sequence: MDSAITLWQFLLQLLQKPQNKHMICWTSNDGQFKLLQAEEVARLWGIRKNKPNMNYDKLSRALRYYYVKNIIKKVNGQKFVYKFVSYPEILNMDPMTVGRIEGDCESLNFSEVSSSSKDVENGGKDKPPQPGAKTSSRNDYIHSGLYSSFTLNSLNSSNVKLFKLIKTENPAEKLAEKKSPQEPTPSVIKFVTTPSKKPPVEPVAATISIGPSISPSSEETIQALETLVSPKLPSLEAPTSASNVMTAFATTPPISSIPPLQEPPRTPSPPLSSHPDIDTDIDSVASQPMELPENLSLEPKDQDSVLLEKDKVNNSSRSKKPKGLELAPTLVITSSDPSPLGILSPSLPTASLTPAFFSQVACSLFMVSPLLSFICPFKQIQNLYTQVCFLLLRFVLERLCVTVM
As to conditions: protein: recombinant; tags: N-terminal GST; dsDNA, one strand shown. The method, boiled down:
as §1

Another assay has as its target T10, ETV2 (Homo sapiens, UniProt O00321 1-342).
T10 sequence: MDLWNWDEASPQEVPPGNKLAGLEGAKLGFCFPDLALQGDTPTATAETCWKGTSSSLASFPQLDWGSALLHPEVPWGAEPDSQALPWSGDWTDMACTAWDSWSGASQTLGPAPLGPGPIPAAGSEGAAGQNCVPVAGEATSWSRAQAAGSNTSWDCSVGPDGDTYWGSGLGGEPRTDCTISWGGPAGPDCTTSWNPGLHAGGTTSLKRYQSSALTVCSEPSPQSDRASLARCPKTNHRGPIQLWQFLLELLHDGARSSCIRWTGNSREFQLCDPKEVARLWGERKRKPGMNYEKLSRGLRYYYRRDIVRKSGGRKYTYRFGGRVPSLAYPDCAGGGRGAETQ
As to conditions: protein: recombinant; tags: N-terminal GST; dsDNA, one strand shown. The method, boiled down: as §1

The target in the next assay is T11, ELF3 (Homo sapiens, UniProt P78545 1-371).
T11 sequence: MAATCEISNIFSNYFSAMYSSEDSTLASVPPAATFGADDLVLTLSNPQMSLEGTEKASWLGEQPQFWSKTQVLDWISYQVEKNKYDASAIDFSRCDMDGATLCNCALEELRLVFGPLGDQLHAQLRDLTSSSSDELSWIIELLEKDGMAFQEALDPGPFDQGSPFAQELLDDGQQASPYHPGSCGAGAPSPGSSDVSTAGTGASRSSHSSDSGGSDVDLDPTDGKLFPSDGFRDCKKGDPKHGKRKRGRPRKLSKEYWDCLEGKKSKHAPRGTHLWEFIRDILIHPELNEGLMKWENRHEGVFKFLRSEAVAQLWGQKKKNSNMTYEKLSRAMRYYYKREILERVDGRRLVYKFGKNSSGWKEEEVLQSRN
As to conditions: protein: recombinant; tags: N-terminal GST; dsDNA, one strand shown. The procedure, abridged:
as §1

The target of another assay is CRX (Homo sapiens, UniProt O43186 1-299). The settings on record: protein: recombinant; tags: N-terminal GST; dsDNA, one strand shown. The procedure, abridged:
as §1

The target in another assay is ETV1 (Homo sapiens, UniProt P50549 1-477). The settings on record: protein: recombinant; tags: N-terminal GST; dsDNA, one strand shown. The method, boiled down: as §1
ETV1, sequence (P50549 whole entry): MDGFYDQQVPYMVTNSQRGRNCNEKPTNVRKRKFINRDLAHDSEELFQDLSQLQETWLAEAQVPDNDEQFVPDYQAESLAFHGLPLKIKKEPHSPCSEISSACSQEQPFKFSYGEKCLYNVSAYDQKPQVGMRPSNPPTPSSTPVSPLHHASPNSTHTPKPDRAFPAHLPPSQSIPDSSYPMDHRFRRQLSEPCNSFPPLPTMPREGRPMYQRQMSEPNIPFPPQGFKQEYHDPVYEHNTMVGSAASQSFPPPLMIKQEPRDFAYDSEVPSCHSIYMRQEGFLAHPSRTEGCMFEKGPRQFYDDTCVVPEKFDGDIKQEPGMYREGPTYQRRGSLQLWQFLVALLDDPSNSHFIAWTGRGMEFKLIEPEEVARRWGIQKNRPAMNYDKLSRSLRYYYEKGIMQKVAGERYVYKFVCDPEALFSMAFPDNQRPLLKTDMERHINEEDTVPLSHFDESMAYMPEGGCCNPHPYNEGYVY

ETV5, sequence (P41161 whole entry): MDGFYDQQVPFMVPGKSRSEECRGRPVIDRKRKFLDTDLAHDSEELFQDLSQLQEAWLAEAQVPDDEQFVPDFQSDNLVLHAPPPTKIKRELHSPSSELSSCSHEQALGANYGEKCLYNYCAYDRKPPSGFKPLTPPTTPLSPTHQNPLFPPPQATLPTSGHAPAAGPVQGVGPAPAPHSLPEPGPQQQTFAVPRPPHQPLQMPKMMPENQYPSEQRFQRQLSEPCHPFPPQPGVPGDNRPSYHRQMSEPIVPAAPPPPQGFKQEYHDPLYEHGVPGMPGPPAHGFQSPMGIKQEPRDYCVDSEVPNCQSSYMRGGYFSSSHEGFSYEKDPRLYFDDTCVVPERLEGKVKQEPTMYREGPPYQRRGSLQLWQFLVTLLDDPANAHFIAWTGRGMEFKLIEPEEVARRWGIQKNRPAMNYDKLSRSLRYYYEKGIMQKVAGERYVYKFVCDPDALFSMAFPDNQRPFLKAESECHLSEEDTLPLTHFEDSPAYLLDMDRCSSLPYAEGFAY
ELF4, sequence (Q99607 whole entry): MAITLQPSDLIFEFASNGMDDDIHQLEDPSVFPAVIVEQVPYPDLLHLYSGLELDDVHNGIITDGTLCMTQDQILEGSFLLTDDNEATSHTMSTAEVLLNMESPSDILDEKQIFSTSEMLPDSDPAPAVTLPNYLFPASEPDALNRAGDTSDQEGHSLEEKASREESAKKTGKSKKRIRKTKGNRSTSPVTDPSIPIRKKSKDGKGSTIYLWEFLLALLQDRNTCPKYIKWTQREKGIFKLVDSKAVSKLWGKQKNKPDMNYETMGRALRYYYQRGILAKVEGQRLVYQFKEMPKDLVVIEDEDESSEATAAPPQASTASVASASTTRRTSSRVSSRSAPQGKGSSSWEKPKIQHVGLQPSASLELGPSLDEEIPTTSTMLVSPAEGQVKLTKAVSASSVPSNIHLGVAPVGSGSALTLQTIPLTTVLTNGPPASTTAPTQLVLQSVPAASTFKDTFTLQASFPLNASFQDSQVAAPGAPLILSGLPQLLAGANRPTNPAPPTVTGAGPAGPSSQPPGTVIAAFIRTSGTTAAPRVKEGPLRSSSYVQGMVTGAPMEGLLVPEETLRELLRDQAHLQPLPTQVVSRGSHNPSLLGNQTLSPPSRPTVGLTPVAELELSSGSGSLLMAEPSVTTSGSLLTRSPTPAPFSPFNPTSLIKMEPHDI
SPIB, sequence (Q01892 whole entry): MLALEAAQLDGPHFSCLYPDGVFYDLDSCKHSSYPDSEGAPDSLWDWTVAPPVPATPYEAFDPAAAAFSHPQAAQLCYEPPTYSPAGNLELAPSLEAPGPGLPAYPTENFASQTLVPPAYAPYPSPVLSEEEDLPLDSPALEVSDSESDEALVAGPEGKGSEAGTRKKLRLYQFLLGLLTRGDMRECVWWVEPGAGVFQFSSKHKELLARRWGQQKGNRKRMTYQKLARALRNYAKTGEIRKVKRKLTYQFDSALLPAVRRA
ELF1, sequence (P32519 whole entry): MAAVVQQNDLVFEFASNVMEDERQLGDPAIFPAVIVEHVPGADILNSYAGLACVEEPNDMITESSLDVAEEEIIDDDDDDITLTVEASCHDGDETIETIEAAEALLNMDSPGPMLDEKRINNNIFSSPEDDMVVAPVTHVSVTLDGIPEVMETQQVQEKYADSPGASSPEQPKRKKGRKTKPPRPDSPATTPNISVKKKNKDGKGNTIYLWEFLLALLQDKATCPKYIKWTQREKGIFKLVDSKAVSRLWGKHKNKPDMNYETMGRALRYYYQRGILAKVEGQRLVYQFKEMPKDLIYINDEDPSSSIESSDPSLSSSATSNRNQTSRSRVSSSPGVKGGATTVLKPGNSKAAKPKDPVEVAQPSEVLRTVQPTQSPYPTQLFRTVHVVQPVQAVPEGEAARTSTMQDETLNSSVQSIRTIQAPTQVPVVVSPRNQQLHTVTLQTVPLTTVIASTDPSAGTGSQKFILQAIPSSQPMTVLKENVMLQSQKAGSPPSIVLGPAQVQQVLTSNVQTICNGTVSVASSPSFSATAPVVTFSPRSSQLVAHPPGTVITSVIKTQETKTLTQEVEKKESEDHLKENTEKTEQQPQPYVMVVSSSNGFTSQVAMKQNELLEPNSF
HSF1, sequence (Q00613 whole entry): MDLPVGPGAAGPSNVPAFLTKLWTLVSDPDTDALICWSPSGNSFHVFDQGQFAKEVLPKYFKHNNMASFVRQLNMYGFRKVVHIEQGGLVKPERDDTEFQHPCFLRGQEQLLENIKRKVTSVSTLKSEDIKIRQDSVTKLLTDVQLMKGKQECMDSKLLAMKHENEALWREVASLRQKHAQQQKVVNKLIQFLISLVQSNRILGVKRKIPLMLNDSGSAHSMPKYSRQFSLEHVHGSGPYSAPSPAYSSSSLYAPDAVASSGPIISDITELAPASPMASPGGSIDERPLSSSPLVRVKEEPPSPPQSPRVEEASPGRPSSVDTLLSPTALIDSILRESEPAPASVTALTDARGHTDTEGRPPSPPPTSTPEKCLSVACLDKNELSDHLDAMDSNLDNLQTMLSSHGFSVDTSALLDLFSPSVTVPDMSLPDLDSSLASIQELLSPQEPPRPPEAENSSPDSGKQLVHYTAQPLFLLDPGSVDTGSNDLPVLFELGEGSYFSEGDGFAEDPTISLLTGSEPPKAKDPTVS
CRX, sequence (O43186 whole entry): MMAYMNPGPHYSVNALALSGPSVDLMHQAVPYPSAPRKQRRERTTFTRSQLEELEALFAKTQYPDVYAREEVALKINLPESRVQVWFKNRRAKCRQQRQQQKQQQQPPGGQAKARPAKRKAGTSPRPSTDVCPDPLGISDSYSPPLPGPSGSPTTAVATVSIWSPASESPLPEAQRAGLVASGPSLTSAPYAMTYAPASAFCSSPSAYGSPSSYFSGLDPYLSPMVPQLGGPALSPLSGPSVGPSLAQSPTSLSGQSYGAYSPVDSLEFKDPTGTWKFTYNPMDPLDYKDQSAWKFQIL

Consider CCTAAC, for which the binding signal with FLI1 was 1.56 fold enrichment (6-mer frequency, TF over GST control); in the assay with ELK1, 1.43 fold enrichment (6-mer frequency, TF over GST control); in the assay with GABPA it was 1.37 fold enrichment (6-mer frequency, TF over GST control); with ERG it was 1.42 fold enrichment (6-mer frequency, TF over GST control); with ELF1 it was 1.44 fold enrichment (6-mer frequency, TF over GST control); with EHF, 1.31 fold enrichment (6-mer frequency, TF over GST control). For the same sequence, the binding signal in the assay with SPI1 is 1.48 fold enrichment (6-mer frequency, TF over GST control); with SPIB, 1.4 fold enrichment (6-mer frequency, TF over GST control); in the assay with ELK3 it was 1.42 fold enrichment (6-mer frequency, TF over GST control); with FEV it was 1.38 fold enrichment (6-mer frequency, TF over GST control); in the assay with ETV5 it was 1.42 fold enrichment (6-mer frequency, TF over GST control); with HSF1 it was 1.19 fold enrichment (6-mer frequency, TF over GST control). The binding signal with SPIC is 1.49 fold enrichment (6-mer frequency, TF over GST control); with ELF4, 1.53 fold enrichment (6-mer frequency, TF over GST control); with ELK4, 1.36 fold enrichment (6-mer frequency, TF over GST control); with ETV2, 1.41 fold enrichment (6-mer frequency, TF over GST control); with ELF3, 1.51 fold enrichment (6-mer frequency, TF over GST control); in the assay with CRX, 1.25 fold enrichment (6-mer frequency, TF over GST control). Moreover, the binding signal with ETV1 was 1.35 fold enrichment (6-mer frequency, TF over GST control).
